Inconclusive results are not listed. The source made the active and inactive calls. The calls were made as follows: active = hit-call score of the fitted dose curve at least 0.9, where 1 is the maximum; inconclusive = response in the unintended direction; inactive = score below 0.9.
Test: CCTE_Mundy_HCI_hNP1_Pro_ResponderAvgInten: CCTE's Proliferation Assay in human neuroprogenitor cells, Mundy Lab (AID 2284224);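 also: human neural progenitor cells hNP1 derived from WA09 embryonic stem cells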
How it was run: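 Proliferation read as average intensity of BrdU-positive cells, imaged at 26.25 h post-dosing: chemical exposure started after 40–44 h culture, BrdU during final 4 h, paraformaldehyde fixation. Positive-direction fit relative to DMSO.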

SMILES	AC50	outcome
ClC1=C(Cl)[C@]2(Cl)[C@@H]3[C@@H]4C[C@@H]([C@H]5O[C@@H]45)[C@@H]3[C@@]1(Cl)C2(Cl)Cl	25.2 µM (active)	
CCOP(=S)(OCC)SCSC(C)(C)C		inactive
CO/C=C(/C(=O)OC)c1ccccc1COc1cccc(C(F)(F)F)n1	86.9 µM (active)	
COc1ccc(O)c(C(C)(C)C)c1		inactive
ClC1=C(Cl)[C@]2(Cl)[C@@H]3[C@@H](Cl)[C@H]4O[C@H]4[C@@H]3C1(Cl)C2(Cl)Cl	15.8 µM (active)	
O=S(=O)(O)C(F)(F)C(F)(F)C(F)(F)C(F)(F)C(F)(F)C(F)(F)F		inactive

Reference: PubChem BioAssay (EPA / NIEHS)
